Assay results: PubChem BioAssay (Tox21)
Where “and” joins values, the source holds several entries; their conditions need not be identical. Equal values may be shown once. Results filed as inconclusive are left out. Some compounds were tested as several samples or in several runs, with calls that do not always agree. Calls of active or inactive are those of the source. Unless noted, calls come from the whole dose curve; as a rule, active = well fitted curve in the direction sought with a large enough effect in the repeat runs; inconclusive = weak or mixed curves; inactive = no such curve, though single readings can be large; an effect the other way counts as inactive or inconclusive.

How the values were obtained:
[1] = qHTS assay to identify small molecule antagonists of the estrogen related receptor (ERR) signaling pathway from Tox21 library - cell viability counter screen (AID 1224834); note: nearly all actives have a fitted effect of over 30% in size; note: potency is the fitted concentration of half-maximal effect
Procedure, shortened: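 Counter screen run in ERR cells (2,000 cells/well): cells pre-incubated 6 h, then treated with compounds for 17.5 h at 37 C. Fluorescence was read 30 min after CellTiter-Fluor addition.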

[2] = biological target: Luciferin 4-monooxygenase (Photinus pyralis) (UniProt P08659); experiment: qHTS assay to identify small molecule inhibitors of firefly luciferase (AID 1224835); note: nearly all actives have a fitted effect of over 25% in size; note: potency is the fitted concentration of half-maximal effect
Chain of Luciferin 4-monooxygenase (Photinus pyralis) (P08659 whole entry, looked up): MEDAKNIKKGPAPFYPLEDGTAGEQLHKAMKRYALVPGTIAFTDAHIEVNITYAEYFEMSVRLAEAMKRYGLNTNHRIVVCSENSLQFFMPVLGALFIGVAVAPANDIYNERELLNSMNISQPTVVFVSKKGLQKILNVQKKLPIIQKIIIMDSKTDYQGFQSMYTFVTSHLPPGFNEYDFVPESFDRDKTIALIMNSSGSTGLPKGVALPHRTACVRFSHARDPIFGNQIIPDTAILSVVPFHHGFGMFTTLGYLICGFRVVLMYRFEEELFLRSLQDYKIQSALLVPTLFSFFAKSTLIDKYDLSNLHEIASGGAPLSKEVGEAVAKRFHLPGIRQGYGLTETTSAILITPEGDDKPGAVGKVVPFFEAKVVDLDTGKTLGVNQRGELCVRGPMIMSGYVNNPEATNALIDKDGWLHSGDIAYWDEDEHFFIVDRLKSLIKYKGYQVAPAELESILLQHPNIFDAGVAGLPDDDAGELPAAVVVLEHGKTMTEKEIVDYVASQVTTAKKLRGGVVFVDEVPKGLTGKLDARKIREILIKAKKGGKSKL
Procedure, shortened: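 Biochemical qHTS: compounds run as interplate titrations against purified firefly enzyme, with D-luciferin and ATP each at its KM concentration. Light output recorded by CCD imaging.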

[3] = qHTS assay to identify small molecule agonists of the constitutive androstane receptor (CAR) signaling pathway - cell viability counter screen (AID 1224836); note: nearly all actives have a fitted effect of over 45% in size; note: potency is the fitted concentration of half-maximal effect
Procedure, shortened: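 23 h treatment, 37 C, 5% CO2. Cell line: HepG2 stably expressing hCAR with a CYP2B6-2.2kb construct. Co-treatment: PK11195, 0.75 uM final. Read-out: CellTiter-Fluor fluorescence intensity.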

[4] = qHTS assay to identify small molecule antagonists of the constitutive androstane receptor (CAR) signaling pathway - cell viability counter screen (AID 1224837); note: nearly all actives have a fitted effect of over 45% in size; note: potency is the fitted concentration of half-maximal effect
Procedure, shortened: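 CITCO at 50 nM final was added alongside compounds (15 concentrations) to double-stable hCAR/CYP2B6-2.2kb HepG2 cells. Following 23 hr at 37 C, cell viability was quantified by CellTiter-Fluor fluorescence intensity.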

[5] = biological target: Nuclear receptor subfamily 1 group I member 3 (Homo sapiens) (UniProt Q14994); experiment: qHTS assay to identify small molecule antagonists of the constitutive androstane receptor (CAR) signaling pathway (AID 1224838); note: nearly all actives have a fitted effect of over 40% in size; note: potency is the fitted concentration of half-maximal effect
Chain of Nuclear receptor subfamily 1 group I member 3 (Homo sapiens) (Q14994 whole entry, looked up): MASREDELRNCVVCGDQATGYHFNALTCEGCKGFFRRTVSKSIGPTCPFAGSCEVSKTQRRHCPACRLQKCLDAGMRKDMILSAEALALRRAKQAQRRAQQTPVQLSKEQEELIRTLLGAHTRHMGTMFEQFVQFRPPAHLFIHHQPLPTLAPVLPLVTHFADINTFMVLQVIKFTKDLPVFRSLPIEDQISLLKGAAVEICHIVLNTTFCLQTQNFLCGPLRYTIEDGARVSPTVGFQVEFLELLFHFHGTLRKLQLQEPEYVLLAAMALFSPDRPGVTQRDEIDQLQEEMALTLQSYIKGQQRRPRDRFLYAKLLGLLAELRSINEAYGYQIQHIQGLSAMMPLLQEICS
Procedure, shortened: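 Inhibition of CITCO-driven (50 nM final) CYP2B6 reporter expression is measured in HepG2 cells stably carrying hCAR. Fifteen compound concentrations are applied for 24 h at 37 C, followed by luciferase luminescence.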

[6] = biological target: Nuclear receptor subfamily 1 group I member 3 (Homo sapiens) (UniProt Q14994); experiment: qHTS assay to identify small molecule agonists of the constitutive androstane receptor (CAR) signaling pathway (AID 1224839); note: nearly all actives have a fitted effect of over 15% in size; note: potency is the fitted concentration of half-maximal effect; for activation: % is set by controls: 0 for no effect and ±100 for the full control effect
Procedure, shortened: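 Compounds tested at 15 concentrations on HepG2 cells stably harbouring hCAR and CYP2B6-2.2kb reporter constructs, co-treated with PK11195 (0.75 uM final), 24 h at 37 C; luminescent reporter signal quantified.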

[7] = qHTS assay to identify small molecule antagonists of the estrogen related receptor signaling pathway with the pleiotropic PPARgamma coactivator (PGC) from Tox21 10K library - cell viability counter screen (AID 1224840; active = well fitted cell-killing curve with a large enough effect in the repeat runs, not every such curve was filed as active; note: % is set by controls: 0 for no effect and ±100 for the full control effect; nearly all actives have a fitted effect of over 40% in size)
Procedure, shortened: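 Readout: fluorescence intensity from CellTiter-Fluor after 30 min at 37 C/5% CO2. Preceded by 17.5 h treatment of PGC/ERR cells with DMSO-dissolved compounds, added 6 h post-seeding.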

[8] = biological target: Thyrotropin receptor (Homo sapiens) (UniProt P16473); experiment: qHTS assay to identify small molecule agonists of the thyroid stimulating hormone receptor (TSHR) signaling pathway (AID 1224843; calls by dose curve; note: % is set by controls: 0 for no effect and ±100 for the full control effect; nearly all actives have a fitted effect of over 45% in size)
Chain of Thyrotropin receptor (Homo sapiens) (P16473 whole entry, looked up): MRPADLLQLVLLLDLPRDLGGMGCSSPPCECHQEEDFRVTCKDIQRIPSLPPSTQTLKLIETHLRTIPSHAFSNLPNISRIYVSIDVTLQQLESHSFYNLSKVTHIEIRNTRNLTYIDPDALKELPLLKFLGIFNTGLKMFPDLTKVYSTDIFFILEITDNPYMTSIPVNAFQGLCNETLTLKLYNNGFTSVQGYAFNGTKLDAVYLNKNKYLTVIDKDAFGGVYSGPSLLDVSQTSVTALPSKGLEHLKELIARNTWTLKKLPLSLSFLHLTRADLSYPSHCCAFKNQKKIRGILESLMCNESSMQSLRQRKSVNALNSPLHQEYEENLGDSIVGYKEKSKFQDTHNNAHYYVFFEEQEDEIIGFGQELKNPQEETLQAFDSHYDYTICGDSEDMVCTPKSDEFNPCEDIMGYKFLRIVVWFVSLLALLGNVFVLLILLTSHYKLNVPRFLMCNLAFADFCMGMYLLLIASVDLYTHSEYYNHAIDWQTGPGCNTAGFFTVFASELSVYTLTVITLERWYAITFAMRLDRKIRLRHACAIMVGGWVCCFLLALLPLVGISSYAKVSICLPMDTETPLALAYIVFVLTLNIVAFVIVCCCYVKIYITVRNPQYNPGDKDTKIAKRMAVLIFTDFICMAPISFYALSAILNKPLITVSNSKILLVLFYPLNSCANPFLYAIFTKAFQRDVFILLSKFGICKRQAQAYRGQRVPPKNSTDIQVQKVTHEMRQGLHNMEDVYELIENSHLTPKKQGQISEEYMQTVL
Procedure, shortened: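 HEK293/TSHR, 800 cells/well; cpd 30 min RT; add cAMP-d2 + anti-cAMP-cryptate, 1 h RT; fluorescence read on plate reader. 15-pt titration, n=3.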

[9] = qHTS assay to identify small molecule agonists of the hypoxia (HIF-1) signaling pathway - cell viability counter screen (AID 1224844; calls by dose curve; note: nearly all actives have a fitted effect of over 50% in size; note: potency is the fitted concentration of half-maximal effect)
Procedure, shortened: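 In this counter screen, HRE-bla ME-180 cell viability after 17 hrs of compound exposure at 37C was read by CellTiter-Glo luminescence, multiplexed with the beta-lactamase reporter measurement.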

[10] = qHTS assay to identify small molecule agonists of H2AX (AID 1224845; active = well fitted activation curve with a large enough effect in the signal ratio in the repeat runs, not every such curve was filed as active; the % refers to the signal ratio; note: potency is the fitted concentration of half-maximal effect)
Procedure, shortened: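 Wild-type CHO-K1 cells, plated overnight, exposed 3hr at 37C to 15 concentrations (0.76% DMSO final). Lysed, then HTRF anti-pH2AX (S139) cryptate and anti-H2AX-d2 antibodies, 24 hr room temperature; 665/620 nm emission read.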

[11] = qHTS assay to identify small molecule agonists of the hypoxia (HIF-1) signaling pathway (AID 1224846; active = well fitted activation curve with a large enough effect in the signal ratio in the repeat runs, not every such curve was filed as active; the % refers to the signal ratio; note: % is set by controls: 0 for no effect and ±100 for the full control effect)
Procedure, shortened: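 ME-180 HRE-bla reporter cells; compounds in DMSO, 17 h at 37C; read-out beta-lactamase via CCF4-AM FRET.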

[12] = qHTS assay to identify small molecule agonists of H2AX - cell viability counter screen (AID 1224847; calls by dose curve; note: top concentration of the series differs between compounds; % is set by controls: 0 for no effect and ±100 for the full control effect; nearly all actives have a fitted effect of over 30% in size)
Procedure, shortened: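 Compounds tested at 15 concentrations were incubated 3 hr at 37C with wild-type CHO-K1 cells; cellular ATP-based luminescence (CellTiter-Glo) indicated viability.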

[13] = qHTS RealTime-Glo MT Cell Viability Assay in HepG2 cells - 24 hour (AID 1224867); note: % is set by controls: 0 for no effect and ±100 for the full control effect; nearly all actives have a fitted effect of over 50% in size
Procedure, shortened: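 HepG2 cells (600/well) were dispensed with RealTime-Glo reagents, incubated 5 h at 37 °C, then treated with compounds in DMSO for up to 40 h. Nonlytic NanoLuc luminescence reflecting viable cells was read at each stated time point.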

[14] = qHTS RealTime-Glo MT Cell Viability Assay in HEK293 cells - 32 hour (AID 1224868); note: nearly all actives have a fitted effect of over 50% in size; note: potency is the fitted concentration of half-maximal effect
Procedure, shortened: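 HEK293 cells seeded with NanoLuc/prosubstrate reagent, rested 5 h at 37 C, then dosed and kept at 37 C up to 40 h. Nonlytic real-time luminescence from viable cells read at 0, 8, 16, 24, 32 and 40 h.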

[15] = A CellTox Green Cytotoxicity Assay to monitor cytotoxicity in HEK293 cells - 0 hour (AID 1224869); note: nearly all actives have a fitted effect of over 50% in size; note: potency is the fitted concentration of half-maximal effect; for Cytotoxicity: % is set by controls: 0 for no effect and ±100 for the full control effect
Procedure, shortened: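 Real-time, in one plate: 600 HEK293 cells/well with dead-cell DNA dye, pinned compound after 5 h, 37 C incubation over 40 h; viable cells give no appreciable fluorescence.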

[16] = qHTS assay to identify small molecule antagonists of the estrogen related receptor signaling pathway with the pleiotropic PPARgamma coactivator (PGC) from Tox21 10K library (AID 1224841; call rule not given here; note: potency is the fitted concentration of half-maximal effect)
Procedure, shortened: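 One-Glo luminescence, measured after half an hour at room temperature, quantified reporter output of PGC/ERR cells. These had been plated at 2,000 per well, incubated 6 h, dosed with compounds in DMSO, then kept 18 h at 37 C.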

[17] = qHTS assay to identify small molecule agonists of the estrogen related receptor signaling pathway with the pleiotropic PPARgamma coactivator (PGC) from Tox21 10K library (AID 1224842); note: nearly all actives have a fitted effect of over 15% in size; note: potency is the fitted concentration of half-maximal effect; for activation: % is set by controls: 0 for no effect and ±100 for the full control effect
Procedure, shortened: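 PGC/ERR reporter cell line, 2,000 cells per well, incubated 6 h at 37 C before 23 nL compound in DMSO was added. After 18 h at 37 C, One-Glo luminescence read following 30 min at room temperature.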

[18] = qHTS assay to identify small molecule agonists of the estrogen related receptor (ERR) signaling pathway from Tox21 library (AID 1224849; calls by dose curve; note: % is set by controls: 0 for no effect and ±100 for the full control effect; nearly all actives have a fitted effect of over 15% in size); details: ERR reporter cell line, ONE-Glo luciferase, 18 h; at 92.4 µM (top of the series)
Procedure, shortened: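 Luciferase activity in ERR pathway reporter cells served as the agonist readout; exposure lasted 18 h at 37 C, with ONE-Glo detection after 30 min at room temperature.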

[19] = qHTS assay to identify small molecule antagonists of the estrogen related receptor (ERR) signaling pathway from Tox21 library (AID 1224848)
Procedure, shortened: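 Compounds dissolved in DMSO are pin-transferred onto ERR reporter cells (2,000 per well) that have settled for 6 h at 37 C. Plates then incubate 18 h at 37 C before ONE-Glo luciferase reagent and a luminescence read 30 min later.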

CCOc1cc(C=O)ccc1O
inactive: Potency [1] | Potency [2] | Potency [3] | Potency [4] | Potency [5] | Potency [6] | Potency [7] | Potency [8] | Potency [9] | Potency [10] | outcome [11] | Potency [12] | Potency [13] | Potency [14]

Cc1c(COC(=O)[C@@H]2[C@H](/C=C(\Cl)C(F)(F)F)C2(C)C)cccc1-c1ccccc1
inactive: Potency [1] | Potency [2] | Potency [3] | Potency [4] | Potency [6] | Potency [7] | Potency [9] | Potency [10] | outcome [11] | Potency [15]
53.2 µM (active) and inactive: Potency [5]
active: Potency [14] 21.4 µM

Cc1cccc(N)c1N
active: Potency [2] 30.6 µM | Potency [6] 59.1 µM and 54.5 µM
inactive and 15.4 µM (active): Potency [17]
inactive: Potency [1] | Potency [3] | Potency [4] | Potency [7] | Potency [16] | Potency [8] | Potency [9] | Potency [10] | outcome [11] | Potency [12] | Potency [13] | Potency [15]

O=C1C=CC(=O)C=C1
active: Potency [2] 31.9 µM and 22.4 µM | Potency [9] 49.2 µM and 49 µM
inactive: Potency [1] | Potency [3] | Potency [4] | Potency [5] | Potency [6] | Potency [7] | Potency [8] | Potency [10] | Potency [12] | Potency [13] | Potency [14] | Potency [15]

O=[N+]([O-])c1cccc2ccccc12
inactive: Potency [1] | Potency [2] | Potency [3] | Potency [4] | Potency [6] | Potency [7] | Potency [16] | Potency [17] | Potency [8] | Potency [9] | Potency [10] | outcome [11] | Potency [12] | activity change, positive = activation [18] -1.67% and -0.342% | Potency [13] | Potency [14] | Potency [15]

Nc1ccc(Cl)cc1N
inactive: Potency [1] | Potency [7] | Potency [16] | Potency [8] | Potency [10] | outcome [11] | Potency [12] | Potency [13]
active: Potency [2] 13.1 µM and 7.1 µM | Potency [3] 4.33 µM | Potency [4] 6.86 µM | Potency [5] 217 nM | Potency [17] 8.98 µM and 386 nM | Potency [15] 40 µM

N#Cc1cc(Br)c(O)c(Br)c1
active: Potency [16] 54.4 µM and 41.7 µM
inactive: Potency [1] | Potency [2] | Potency [3] | Potency [4] | Potency [5] | Potency [6] | Potency [7] | Potency [17] | Potency [8] | Potency [9] | Potency [10] | outcome [11] | activity change, positive = activation [18] -51.5% and -34.9% | Potency [14] | Potency [15]

CCCCC(CC)COC(=O)Cl (stereo unspecified)
inactive: Potency [1] | Potency [2] | Potency [3] | Potency [4] | Potency [5] | Potency [6] | Potency [7] | Potency [16] | Potency [17] | Potency [8] | Potency [9] | Potency [10] | outcome [11] | Potency [13] | Potency [14] | Potency [15]

Nc1ccc(Cl)c(Cl)c1
active: Potency [19] 21.7 µM
inactive: Potency [1] | Potency [2] | Potency [3] | Potency [4] | Potency [6] | Potency [7] | Potency [16] | Potency [17] | Potency [8] | Potency [9] | Potency [10] | outcome [11] | Potency [12] | Potency [13] | Potency [14] | Potency [15]

Oc1ccc(-c2ccccc2)cc1
active: Potency [2] 39.4 µM and 39.9 µM | Potency [6] 53.8 µM and 54.5 µM
inactive: Potency [1] | Potency [3] | Potency [4] | Potency [5] | Potency [7] | Potency [16] | Potency [17] | Potency [8] | Potency [9] | Potency [10] | outcome [11] | activity change, positive = activation [18] 1.81% | Potency [13]

C=CCc1ccc2c(c1)OCO2
inactive: Potency [1] | Potency [2] | Potency [3] | Potency [4] | Potency [5] | Potency [6] | Potency [7] | Potency [8] | Potency [9] | Potency [10] | outcome [11] | Potency [12] | Potency [13] | Potency [14]

NNC(N)=S
31.8 µM (active) and inactive: Potency [16]
active: Potency [1] 22.5 µM | Potency [4] 63.5 µM | Potency [5] 63500 nM
105 µM (active) and inactive: Potency [10]
inactive: Potency [2] | Potency [3] | Potency [6] | Potency [7] | Potency [17] | Potency [8] | Potency [9] | outcome [11] | Potency [13] | Potency [14] | Potency [15]

CCCCOCCOP(=O)(OCCOCCCC)OCCOCCCC
inactive: Potency [1] | Potency [2] | Potency [3] | Potency [4] | Potency [5] | Potency [6] | Potency [7] | Potency [9] | Potency [10] | outcome [11] | Potency [12] | Potency [13] | Potency [14]

CNC(=O)N(C)c1nnc(C(C)(C)C)s1
inactive: Potency [1] | Potency [2] | Potency [3] | Potency [4] | Potency [5] | Potency [6] | Potency [7] | Potency [8] | Potency [9] | Potency [10] | Potency [13] | Potency [14] | Potency [15]

CNC(=O)Oc1cccc2c1OC(C)(C)O2
inactive: Potency [1] | Potency [2] | Potency [3] | Potency [4] | Potency [5] | Potency [6] | Potency [7] | Potency [8] | Potency [9] | Potency [10] | outcome [11] | Potency [12] | Potency [13] | Potency [14] | Potency [15]

CCC(C)c1ccc(O)cc1 (stereo unspecified)
active: Potency [2] 71.6 µM
inactive: Potency [1] | Potency [3] | Potency [4] | Potency [5] | Potency [6] | Potency [7] | Potency [16] | Potency [17] | Potency [9] | Potency [10] | outcome [11] | Potency [13] | Potency [14] | Potency [15]
